From the supplement of paper PMC11732987, “Enantioselective OTUD7B fragment discovery through chemoproteomics screening and high-throughput optimisation” (Communications Chemistry, 2025)

Assays:
Experiment in all cases: log2 ratio of Biotin-Ahx-Ub-VS probe labelling (fragment/DMSO); higher = less target engagement (more negative = stronger competition), active = hit call of the paper (q ≤ 0.05, log2 ratio ≤ -1)
Settings in all cases: compound concentration: 200 uM; treatment time: 3 h
ALG13 = target: T1, ALG13 (UniProt Q9NP73)
T1 sequence (whole entry): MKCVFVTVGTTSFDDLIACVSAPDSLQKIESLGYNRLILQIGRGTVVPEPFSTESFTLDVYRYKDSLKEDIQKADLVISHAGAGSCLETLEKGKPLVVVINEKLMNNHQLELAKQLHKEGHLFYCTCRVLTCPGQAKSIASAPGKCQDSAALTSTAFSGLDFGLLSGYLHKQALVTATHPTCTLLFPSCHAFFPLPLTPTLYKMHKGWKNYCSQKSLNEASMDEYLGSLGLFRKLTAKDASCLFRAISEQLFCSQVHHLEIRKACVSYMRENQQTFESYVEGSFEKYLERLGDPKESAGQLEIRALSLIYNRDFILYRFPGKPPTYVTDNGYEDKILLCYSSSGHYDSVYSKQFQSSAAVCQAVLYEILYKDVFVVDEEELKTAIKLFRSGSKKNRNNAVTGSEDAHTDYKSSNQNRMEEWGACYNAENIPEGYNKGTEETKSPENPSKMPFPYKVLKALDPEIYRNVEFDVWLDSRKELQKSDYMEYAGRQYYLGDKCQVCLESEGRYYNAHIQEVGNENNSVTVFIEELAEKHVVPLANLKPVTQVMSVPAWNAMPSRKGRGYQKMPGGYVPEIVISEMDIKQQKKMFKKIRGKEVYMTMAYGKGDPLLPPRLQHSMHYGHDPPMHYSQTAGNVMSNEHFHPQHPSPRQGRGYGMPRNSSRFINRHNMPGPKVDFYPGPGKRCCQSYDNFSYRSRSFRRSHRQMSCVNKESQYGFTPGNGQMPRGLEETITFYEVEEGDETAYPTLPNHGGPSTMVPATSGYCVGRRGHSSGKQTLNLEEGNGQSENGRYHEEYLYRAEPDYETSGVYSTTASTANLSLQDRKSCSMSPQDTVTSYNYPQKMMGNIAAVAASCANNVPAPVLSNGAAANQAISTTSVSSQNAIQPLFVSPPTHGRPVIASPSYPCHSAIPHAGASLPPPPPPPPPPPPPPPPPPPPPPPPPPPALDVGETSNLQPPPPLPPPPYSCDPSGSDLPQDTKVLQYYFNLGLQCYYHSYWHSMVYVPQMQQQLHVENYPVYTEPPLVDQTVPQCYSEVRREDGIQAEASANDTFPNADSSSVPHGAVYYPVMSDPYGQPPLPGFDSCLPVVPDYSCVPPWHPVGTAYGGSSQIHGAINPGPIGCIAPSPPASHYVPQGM
Procedure, shortened: (§1)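 Fragment (200 µM) or vehicle was incubated for 3 h with triplicate HEK293T lysate samples of 495 µg, which were then treated with Biotin-Ahx-Ub-VS at 0.5 µM final for 1 h. Labelled DUBs were enriched on NeutrAvidin, digested with LysC and trypsin, and analysed by diaPASEF LC-MS/MS. Values are average log2 fragment/vehicle ratios from an unpaired t-test on global-median-normalised Spectronaut label-free quantities, using proteins with ≥2 unique peptides.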

ATXN3 = ATXN3 (UniProt P54252)
Procedure, shortened: as §1

BAP1 = target: T2, BAP1 (UniProt Q92560)
T2 sequence (whole entry): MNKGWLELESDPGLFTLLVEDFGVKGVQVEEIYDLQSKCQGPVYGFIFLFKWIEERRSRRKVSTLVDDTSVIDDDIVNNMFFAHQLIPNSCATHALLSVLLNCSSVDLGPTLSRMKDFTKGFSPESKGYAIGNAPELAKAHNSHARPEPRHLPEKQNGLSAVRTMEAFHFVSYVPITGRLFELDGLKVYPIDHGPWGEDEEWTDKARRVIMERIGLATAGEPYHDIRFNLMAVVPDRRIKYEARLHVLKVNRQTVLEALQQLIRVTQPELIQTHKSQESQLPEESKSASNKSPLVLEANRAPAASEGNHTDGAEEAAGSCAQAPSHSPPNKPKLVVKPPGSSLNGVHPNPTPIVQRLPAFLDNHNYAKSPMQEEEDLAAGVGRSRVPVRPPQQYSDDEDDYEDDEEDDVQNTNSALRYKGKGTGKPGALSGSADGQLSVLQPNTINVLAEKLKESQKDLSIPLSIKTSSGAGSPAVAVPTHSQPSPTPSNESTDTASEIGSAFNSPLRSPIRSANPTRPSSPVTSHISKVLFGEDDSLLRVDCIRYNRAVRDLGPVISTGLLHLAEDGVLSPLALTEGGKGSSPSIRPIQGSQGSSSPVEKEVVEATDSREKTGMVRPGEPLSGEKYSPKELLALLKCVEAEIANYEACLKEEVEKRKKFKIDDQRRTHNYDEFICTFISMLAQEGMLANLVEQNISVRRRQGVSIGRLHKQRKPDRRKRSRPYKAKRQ
Procedure, shortened: as §1

EIF3F = EIF3F (UniProt O00303)
Procedure, shortened: as §1

EIF3H = EIF3H (UniProt O15372)
Procedure, shortened: as §1

FAM105A = target: T3, FAM105A (UniProt Q9NUU6)
T3 sequence (whole entry): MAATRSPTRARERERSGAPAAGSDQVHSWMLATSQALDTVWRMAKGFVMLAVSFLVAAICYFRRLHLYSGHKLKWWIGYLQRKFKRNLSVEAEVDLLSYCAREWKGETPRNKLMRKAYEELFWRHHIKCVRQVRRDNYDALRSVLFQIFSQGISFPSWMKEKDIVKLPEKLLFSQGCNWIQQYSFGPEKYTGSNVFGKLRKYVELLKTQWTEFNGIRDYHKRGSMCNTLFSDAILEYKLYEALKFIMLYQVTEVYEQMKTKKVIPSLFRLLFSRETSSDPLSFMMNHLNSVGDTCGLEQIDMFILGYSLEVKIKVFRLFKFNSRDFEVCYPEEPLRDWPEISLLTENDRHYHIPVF
Procedure, shortened: as §1

OTUB1 = OTUB1 (UniProt Q96FW1)
Procedure, shortened: as §1

OTUD4 = target: T4, OTUD4 (UniProt Q01804)
T4 sequence (whole entry): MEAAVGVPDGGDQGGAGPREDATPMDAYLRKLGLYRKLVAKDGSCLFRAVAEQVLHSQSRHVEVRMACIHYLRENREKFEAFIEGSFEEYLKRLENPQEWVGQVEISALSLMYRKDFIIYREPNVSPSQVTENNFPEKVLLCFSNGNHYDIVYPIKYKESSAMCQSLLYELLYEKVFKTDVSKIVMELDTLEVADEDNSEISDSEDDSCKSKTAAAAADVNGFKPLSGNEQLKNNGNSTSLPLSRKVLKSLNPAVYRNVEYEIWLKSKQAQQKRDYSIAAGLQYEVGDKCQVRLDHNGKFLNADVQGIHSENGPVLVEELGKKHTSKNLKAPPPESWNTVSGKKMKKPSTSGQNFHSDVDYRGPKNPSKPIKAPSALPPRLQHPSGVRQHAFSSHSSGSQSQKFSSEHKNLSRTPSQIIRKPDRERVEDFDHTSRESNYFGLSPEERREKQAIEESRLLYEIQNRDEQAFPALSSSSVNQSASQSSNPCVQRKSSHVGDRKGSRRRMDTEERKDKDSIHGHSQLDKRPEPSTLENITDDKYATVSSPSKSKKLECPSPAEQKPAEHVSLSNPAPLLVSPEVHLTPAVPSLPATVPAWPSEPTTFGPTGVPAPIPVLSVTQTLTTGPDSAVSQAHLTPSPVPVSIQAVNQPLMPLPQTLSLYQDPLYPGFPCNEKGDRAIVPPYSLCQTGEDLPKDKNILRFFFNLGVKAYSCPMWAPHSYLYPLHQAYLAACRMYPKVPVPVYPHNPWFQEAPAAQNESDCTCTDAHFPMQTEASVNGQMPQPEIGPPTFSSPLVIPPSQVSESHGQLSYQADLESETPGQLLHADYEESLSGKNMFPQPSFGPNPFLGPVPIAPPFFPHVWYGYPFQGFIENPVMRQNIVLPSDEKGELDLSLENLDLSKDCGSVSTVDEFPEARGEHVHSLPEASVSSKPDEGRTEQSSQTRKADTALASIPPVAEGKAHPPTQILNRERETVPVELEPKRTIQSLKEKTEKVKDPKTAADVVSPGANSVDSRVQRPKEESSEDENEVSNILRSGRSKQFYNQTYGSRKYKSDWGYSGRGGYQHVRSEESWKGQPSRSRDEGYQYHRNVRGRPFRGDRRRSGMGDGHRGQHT
Procedure, shortened: as §1

OTUD5 = target: T5, OTUD5 (UniProt Q96G74)
T5 sequence (whole entry): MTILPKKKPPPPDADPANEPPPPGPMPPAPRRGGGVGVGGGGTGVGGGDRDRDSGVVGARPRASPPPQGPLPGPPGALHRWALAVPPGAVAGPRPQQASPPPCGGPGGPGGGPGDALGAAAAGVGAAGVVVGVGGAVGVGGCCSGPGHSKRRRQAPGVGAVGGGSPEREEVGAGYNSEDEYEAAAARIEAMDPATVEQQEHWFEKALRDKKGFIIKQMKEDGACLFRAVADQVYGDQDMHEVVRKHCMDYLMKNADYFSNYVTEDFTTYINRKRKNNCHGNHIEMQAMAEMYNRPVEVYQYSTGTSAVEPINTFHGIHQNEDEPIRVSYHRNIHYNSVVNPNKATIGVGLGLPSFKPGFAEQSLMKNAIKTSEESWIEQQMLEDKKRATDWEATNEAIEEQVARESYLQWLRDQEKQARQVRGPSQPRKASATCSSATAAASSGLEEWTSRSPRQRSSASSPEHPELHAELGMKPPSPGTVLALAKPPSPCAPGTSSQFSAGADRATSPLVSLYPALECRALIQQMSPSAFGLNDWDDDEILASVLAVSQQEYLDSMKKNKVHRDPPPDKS
Procedure, shortened: as §1

Measured: log2 ratio of Biotin-Ahx-Ub-VS probe labelling

OTUB1, sequence (Q96FW1 whole entry): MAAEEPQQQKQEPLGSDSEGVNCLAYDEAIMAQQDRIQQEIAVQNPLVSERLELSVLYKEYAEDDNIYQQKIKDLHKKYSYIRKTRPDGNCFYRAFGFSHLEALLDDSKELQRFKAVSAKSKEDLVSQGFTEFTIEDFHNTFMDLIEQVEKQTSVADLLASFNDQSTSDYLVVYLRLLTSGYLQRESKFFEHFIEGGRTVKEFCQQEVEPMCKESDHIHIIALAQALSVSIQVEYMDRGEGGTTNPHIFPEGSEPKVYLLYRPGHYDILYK
ATXN3, sequence (P54252 whole entry): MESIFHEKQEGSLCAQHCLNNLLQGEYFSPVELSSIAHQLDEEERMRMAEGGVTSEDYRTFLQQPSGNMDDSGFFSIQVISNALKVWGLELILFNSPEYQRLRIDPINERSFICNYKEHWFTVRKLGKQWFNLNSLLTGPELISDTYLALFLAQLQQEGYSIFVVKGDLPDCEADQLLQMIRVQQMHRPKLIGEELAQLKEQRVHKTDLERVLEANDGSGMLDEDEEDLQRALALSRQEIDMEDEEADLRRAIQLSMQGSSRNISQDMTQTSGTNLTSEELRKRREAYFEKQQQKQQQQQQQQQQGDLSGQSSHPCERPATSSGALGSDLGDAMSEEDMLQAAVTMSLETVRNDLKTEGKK
EIF3F, sequence (O00303 whole entry): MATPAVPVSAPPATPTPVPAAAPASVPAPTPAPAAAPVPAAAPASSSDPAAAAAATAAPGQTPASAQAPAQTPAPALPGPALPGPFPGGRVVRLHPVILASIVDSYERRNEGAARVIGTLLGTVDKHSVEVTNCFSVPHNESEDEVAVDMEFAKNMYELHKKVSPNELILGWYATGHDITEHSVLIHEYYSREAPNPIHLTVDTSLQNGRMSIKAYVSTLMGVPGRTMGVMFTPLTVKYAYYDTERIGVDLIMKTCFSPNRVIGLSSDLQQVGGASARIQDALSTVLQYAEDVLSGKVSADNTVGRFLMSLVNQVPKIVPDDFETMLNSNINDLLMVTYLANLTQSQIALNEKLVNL
EIF3H, sequence (O15372 whole entry): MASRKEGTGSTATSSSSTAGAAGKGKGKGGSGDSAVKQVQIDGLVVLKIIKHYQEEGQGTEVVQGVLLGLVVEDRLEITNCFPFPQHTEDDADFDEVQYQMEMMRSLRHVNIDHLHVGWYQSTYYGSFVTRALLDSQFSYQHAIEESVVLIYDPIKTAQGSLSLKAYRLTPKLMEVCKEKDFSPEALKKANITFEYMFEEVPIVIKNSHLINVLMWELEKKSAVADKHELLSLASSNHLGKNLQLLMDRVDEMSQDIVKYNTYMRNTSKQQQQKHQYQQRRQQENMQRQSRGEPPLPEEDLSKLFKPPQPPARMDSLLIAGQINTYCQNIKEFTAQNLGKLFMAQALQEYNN

CC(NC(=O)CCl)c1cccc(Cl)c1 (centres undefined)
active: BAP1 -3.17
inactive: ALG13 0.0326 | ATXN3 -0.401 | EIF3F 0.0315 | EIF3H 0.0634 | FAM105A -0.0535 | OTUB1 0.0729 | OTUD4 -0.705 | OTUD5 -0.433
